From PubChem BioAssay AID588489 (Sanford-Burnham Center for Chemical Genomics, 2011) come the findings set out here.

The campaign covered roughly 360,000 compounds. About 1,300 (0.36%) were called active. This is one part of a sample in which actives are shown more often than they occur. Values without a mark were called inactive. No stated cut-off is given here; in the data, active means inhibition above about 35% (passing the limit was not always enough); inactive means the rest.

A word on the inhibition: it is the relative decrease from the control value, in per cent.

The target of this experiment is Polyadenylate-binding protein 1 (Homo sapiens) (UniProt P11940). Kind of experiment: inhibitors of PABP1 MLLE–PAM2 peptide binding, primary screen, biochemical, fluorescence polarization, FITC-PAM2, GST-MLLE (AID 588489).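 Further: plate controls were DMSO wells with GST-MLLE for no effect and wells lacking GST-MLLE protein for full effect.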 The note with it: at 20 µM, stronger effect = higher value. In general terms: In fluorescence polarisation assays a small probe gives low polarisation when free and higher when bound to something large.
Chain of Polyadenylate-binding protein 1 (Homo sapiens) (P11940 whole entry, looked up): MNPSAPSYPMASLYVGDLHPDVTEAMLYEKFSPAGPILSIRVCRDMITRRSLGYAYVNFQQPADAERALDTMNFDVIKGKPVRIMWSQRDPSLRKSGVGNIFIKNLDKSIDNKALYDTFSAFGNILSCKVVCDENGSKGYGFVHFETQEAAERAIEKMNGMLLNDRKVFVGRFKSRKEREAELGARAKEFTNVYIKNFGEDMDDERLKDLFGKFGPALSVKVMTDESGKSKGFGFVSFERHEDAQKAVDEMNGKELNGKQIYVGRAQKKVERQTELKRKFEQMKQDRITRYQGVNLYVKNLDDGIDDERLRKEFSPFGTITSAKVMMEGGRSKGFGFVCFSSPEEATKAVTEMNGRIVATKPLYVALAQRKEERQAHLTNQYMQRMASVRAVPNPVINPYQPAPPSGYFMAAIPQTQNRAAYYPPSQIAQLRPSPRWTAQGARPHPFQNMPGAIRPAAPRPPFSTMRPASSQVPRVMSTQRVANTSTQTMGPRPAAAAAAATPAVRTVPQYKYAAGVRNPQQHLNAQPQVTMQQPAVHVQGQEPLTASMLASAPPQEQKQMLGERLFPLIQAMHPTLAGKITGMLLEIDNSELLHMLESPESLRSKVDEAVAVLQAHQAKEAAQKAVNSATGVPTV
For the compound `O=C(Cn1cnc2c(OCc3ccccc3)ncnc21)NCc1nc2ccccc2[nH]1`, the inhibition is 6.52%.
Regarding `Cc1cccc(NC(=O)NC(=S)NC(=O)c2ccccc2)c1`, the inhibition is 41.9% (active).
In the case of `Cc1ccc(CNC(=O)C2CCN(S(=O)(=O)c3ccc4nc5c(c(C(=O)O)c4c3)CC(C)CC5)CC2)cc1` (stereo not given) it was -3.02%.
As to `O=S(=O)(c1cccc(Cn2nnc(-c3ccc(F)cc3)n2)c1)N1CCOCC1`, the inhibition is -5.3%.
In the case of `CCN(CC)S(=O)(=O)c1ccc(N2CCOCC2)c(NC(=O)C(C)Oc2ccc(F)cc2)c1` (stereo not given), the inhibition was 3.55%.
The value for `C=CCn1c(SCC(=O)NCc2ccccc2)nnc1-c1cc(Br)ccc1O` was -75.9%; that for `C[C@@H]1NS(=O)(=O)c2cc(Cl)ccc2O[C@@H]1c1ccccc1` was -9.19%; that for `Cc1cc(NC(=O)c2cc3ccccc3o2)no1` was 16%.
For the compound `Cc1cccc(NC(=O)COC(=O)CCc2ccccc2)c1C`, the inhibition was -0.48%.
Take `Cc1nc(N2CCCC2C(=O)O)c2oc3ccccc3c2n1` (stereo not given): the inhibition is 2.41%.
As for `COc1ccccc1/C=C1\SC(=O)N(CCC(=O)N(C)C2CCS(=O)(=O)C2)C1=O` (stereo not given), the inhibition is 15.8%.
Take `Cc1ccc(C)c(S(=O)(=O)N2CCCOC2CNC(=O)C(=O)NC2CCCCC2)c1` (stereo not given): the inhibition is -1.96%.
For `O=C1CSC(c2cccc(F)c2)N1c1ccc(O)cc1` (stereo not given), the inhibition is 1.39%.
In the case of `CCOC(=O)C1=C(CSc2nnnn2C)N(C)C(=O)NC1c1ccccc1` (stereo not given), the inhibition was -3.23%.
In the case of `Cc1sc2ncn(CC(=O)NCCCC(=O)NCc3ccc(F)cc3)c(=O)c2c1C` it was -10.9%.
In the case of `Cc1cc2cc(CNC(=O)c3ccc(S(=O)(=O)N4CCOCC4)cc3)ccc2[nH]1` it was 45.1% (active); in that of `CC(C)N(c1ccccc1)c1ncnc(NCCC(=O)O)c1[N+](=O)[O-]`, -7.92%.
As to `O=C(c1ccc(F)cc1)n1c(=S)nc2ccccn21`, the inhibition was 39% (active).
`O=C(c1ccc(N2CCOCC2)c([N+](=O)[O-])c1)N1CCN(S(=O)(=O)c2cccs2)CC1`: the inhibition is -8.8%.
Take `O=C(COC(=O)/C=C/c1nc2ccccc2s1)Nc1ccccc1Oc1ccccc1`: the inhibition is -5.84%.
As to `O=C(NCCC(=O)N1O[C@@H]2C=C[C@H]1C2)OCC1c2ccccc2-c2ccccc21`, the inhibition was -4.15%.
In the case of `C/C=C/c1ccc(OCCCCN2CCC(C)CC2)c(OC)c1`, the inhibition was -4.4%.
In the case of `O=C1CCC(=O)N(c2ccccc2)N1` it was 3.9%; in that of `O=S(=O)(Oc1ccccc1C(=S)N1CCOCC1)c1ccc(Cl)cc1`, 44.5% (active); in that of `O=C(CC1CCCCC1)NCc1ccco1`, 2.87%.
Consider `CCC(=O)N1CCC(C)(C(=O)Nc2cc(OC)c(OC)c(OC)c2)C1` (stereo not given), for which the inhibition is 4.71%.
With `CCOc1ccccc1NC(=S)NC(=O)CCc1ccccc1`, the inhibition was 17.8%.
For `COc1ccc(-c2cc(C3CCN(c4ncccc4[N+](=O)[O-])CC3)[nH]n2)cc1`, the inhibition is 6.76%.
The value for `O=C1CCCC(O)=C1N=Nc1ccc(S(=O)(=O)N2CCOCC2)cc1` was 8.62%.
The value for `O=C(N/N=C\c1cc(Br)c(Br)o1)C1COc2ccccc2O1` (stereo not given) was -16.5%; that for `C=CCc1cccc2cc(C(=O)NC3CCCC3)c(=O)oc12` was 6.38%; that for `CCn1c(CNC(=O)c2ccc(OC)c(OC)c2)nnc1SCC(=O)Nc1ccccc1` was -12%.
The value for `COc1ccc(C(=O)C[n+]2ccc(N)c(C)c2C)cc1` was -11.1%.
In the case of `O=C(O)C1CCCN1c1nc(Cl)ccc1[N+](=O)[O-]` (stereo not given), the inhibition was 51.9% (active).
Take `COC(=O)N/N=C/c1c[n+]([O-])c2ccccc2[n+]1[O-]`: the inhibition was 41.1% (active).
In the case of `Oc1ccc2ccccc2c1N=Nc1nccs1` it was 55.3% (active).
The value for `N#Cc1ccc(C2=CC(=O)C[C@H](c3ccc(Cl)cc3)C2)cc1` was 6.39%; that for `O=C(C(Cl)Cl)N1CCN(c2ccccn2)CC1` was -10.9%; that for `COc1ccccc1-n1c(SCC(=O)Nc2ccc(Cl)cc2)nc(O)c(Cc2ccccc2)c1=O` was 18.6%.
In the case of `COc1cccc(Nc2ncccc2C(=O)O)c1`, the inhibition was 8.54%.
The value for `COCCNC(=O)Nc1ccc2nc(-c3ccco3)c(-c3ccco3)nc2c1` was 72.8% (active); that for `O=C(CSc1ccccc1)Nc1cc(Cl)ccc1Oc1ccccc1` was 6.51%.
Turning to `CCOCc1nnc(NC(=O)CCC2CCCCC2)s1`, the inhibition was -2.53%.
In the case of `CC(C)CNC(=O)C1(C)CCCN1C(=O)CSc1ccccc1` (stereo not given), the inhibition is 10.8%.
The value for `O=C1N=C2SCCN2/C1=C\c1c(Cl)cccc1Cl` was 38.4% (active); that for `COc1cccc(-n2c(=S)sc3c(=O)n(-c4ccccc4C)c(SCC(=O)O)nc32)c1` was -10.4%; that for `CCN(CC(=O)Nc1ccc(NC(C)=O)cc1)C(=O)CSC(=S)N1CCCC1` was 5.05%.
Consider `NNC(=O)CNC(c1ccccc1)c1cc(Cl)ccc1NC(=O)c1ccccc1` (stereo not given), for which the inhibition was -2.37%.
The value for `Cc1cc2cc(CNC(=O)c3cccs3)ccc2[nH]1` was 38%.
As for `FC(F)(F)C1CCCN(c2nsc3ccccc23)C1` (stereo not given), the inhibition is 33.5%.
In the case of `CC(=O)Nc1ccc(SCC(=O)NC(=O)c2ccc(Cl)cc2)cc1` it was 15.4%; in that of `O=C(Nc1ccccc1)c1ccccc1Br`, -11.2%; in that of `O=C(Cc1ccc(Br)cc1)N1CCN(c2ccccn2)CC1`, 61.7% (active).
The value for `CC1CCN(C(=S)NC(=O)c2ccccc2Br)CC1` was 15%.
On to `O=C1CCCC(O)=C1N=Nc1ccc2ncsc2c1`, for which the inhibition is 45.2% (active).
As for `CCOC(=O)N1CCN(C(=O)C2CCN(c3ncnc4c3sc3cccc(F)c34)CC2)CC1`, the inhibition was -13.7%.
The value for `COc1ccc(Br)cc1C(=O)NC(=S)Nc1cc(-c2nc3ccccc3[nH]2)ccc1C` was 43.3% (active).
For `Cc1ccc(S(=O)(=O)NNC(=O)Nc2cccc3ccccc23)cc1`, the inhibition is 3.51%.
The value for `COc1ccc(-c2nc(CS(=O)CC(=O)NCc3ccccn3)c(C)o2)cc1` (stereo not given) was 61.9% (active); that for `CCOc1cc(C(=S)N2CCOCC2)ccc1O` was 20.9%.
In the case of `C#CCOc1ccc(/C=C2/C(=O)ON=C2C)cc1OCC` it was 26.6%.
For `COc1ccccc1-c1cc2nc(NCc3cccc(Cl)c3)ccn2n1`, the inhibition was 10.3%.
With `CCc1c(O)nc(SCC(=O)Nc2ccccc2)n(C(C)CC)c1=O` (stereo not given), the inhibition is 48% (active).
In the case of `COCCn1c(N)c(N(Cc2ccccc2)C(=O)C2CCCCC2)c(=O)[nH]c1=O` it was -2.43%; in that of `COCCN(C(=O)c1ccccc1F)c1c(N)n(Cc2ccccc2)c(=O)[nH]c1=O`, -9.82%.
In the case of `O=C(CN1C(=O)COc2ccc(Cl)cc21)N1CCOCC1` it was 8.9%; in that of `CC(=O)Nc1cc(-c2ccccc2F)cn2c(-c3cccc(C(F)(F)F)c3)cnc12`, -12.1%; in that of `CN(C(=O)CCN1C(=O)/C(=C/c2ccccc2F)SC1=S)C1CCS(=O)(=O)C1` (stereo not given), 47.2% (active).
As for `COc1cccc(NC(=O)CN(C)C(=O)Cc2ccc(Cl)cc2Cl)c1`, the inhibition was -1.03%.
The value for `O=C(Cc1ccccc1Cl)N1CCN(c2ccccn2)CC1` was -6.28%; that for `COc1ccc(Cl)cc1-n1c(=S)sc2c(=O)n(-c3ccc(F)cc3)c(SCC(=O)O)nc21` was 43.8% (active).
The value for `CC(=O)Nc1ccc(NC(=O)C(NS(=O)(=O)c2ccc3c(c2)OCCO3)C(C)C)cc1` (stereo not given) was 1.54%; that for `O=C(NC1(C(F)(F)F)N=C2SCCN2C1=O)c1ccco1` (stereo not given) was 35.9%; that for `Cc1cc(=O)n(C)c(=O)n1CCCNc1ccccc1` was -0.23%.
Consider `Cn1cnnc1SCc1nnc(-c2ccccc2Br)o1`, for which the inhibition is -6.49%.
In the case of `O=C(CN1CCOCC1)Nc1c(-c2ccccc2)c2cc(Br)ccc2[nH]c1=O` it was 7.03%; in that of `CCCCOC(=O)CNc1nnc(SCC(=O)OCC)[nH]c1=O`, 38.4% (active); in that of `CSCCC(NC(=O)C1CCC(C)CC1)C(=O)NCc1ccco1` (stereo not given), -8.36%.
The value for `COc1cc(NC(=O)Nc2ccc(C)cc2)cc([N+](=O)[O-])c1` was -3.48%; that for `COc1ccc(C(=O)N2CCN(c3ccc(C(C)=O)cc3F)CC2)cc1S(=O)(=O)NC1CC1` was 0.55%.
In the case of `CC(=O)Nc1ccc(S(=O)(=O)N2CCN(c3ccc([N+](=O)[O-])c(NCCN4CCOCC4)c3)CC2)cc1` it was -9.63%; in that of `CC(=O)Nc1ccc(S(=O)(=O)Oc2ccc(Br)cc2C(=S)N2CCOCC2)cc1`, 5.89%; in that of `CCOC(=O)Cc1cc(=O)[nH]c(/N=C(\N)Nc2ccc(OC)cc2)n1`, 3.52%.
Turning to `Cc1cccc(-n2nc3c(c2NC(=O)c2cc4ccccc4o2)CS(=O)(=O)C3)c1`, the inhibition is 2.88%.
On to `COc1ccccc1CNC(=O)CCCn1c(=O)c2ccccc2n(CC(=O)NC2CCCC2)c1=O`, for which the inhibition was 12%.
As for `COCCn1c(N)c(NCc2ccccc2)c(=O)[nH]c1=O`, the inhibition was 44.1% (active).
In the case of `CC(NC(=O)Nc1ccccc1)C(c1cccs1)N1CCN(c2ccccc2)CC1` (stereo not given), the inhibition is -4.15%.
In the case of `COc1c(F)c(F)c(-c2csc(N)n2)c(F)c1F` it was 41% (active).
For the compound `COC(=O)c1ccc(CNC(=O)c2ccc(S(=O)(=O)N3CCCCCC3)cc2)cc1`, the inhibition was -6.55%.
Take `CCCSc1nc2c(c(=O)n(C)c(=O)n2C)n1Cc1ccc(C)cc1`: the inhibition is -1.85%.
In the case of `C=CCNC(=S)NNC(=O)c1ccc(Br)o1` it was -45.2%.
Consider `CC1(C(=O)NS(=O)(=O)Cc2cccc(Cl)c2)CCN1C(=O)Cc1ccccc1` (stereo not given), for which the inhibition is -3.36%.
The value for `O=S(=O)([N-]c1nc2ccccc2nc1-[n+]1ccc(Cc2ccccc2)cc1)c1ccc(Br)s1` was 43.3% (active); that for `Cc1cc([N+](=O)[O-])c(N2CCC[C@@H]2C(=O)O)c([N+](=O)[O-])c1` was 11.4%; that for `CCc1ccc2c(c1)NC(=O)C2(C)Cc1ccc(OC(F)(F)F)cc1` (stereo not given) was 8.45%.
